The whole screen tested about 1,200 compounds, of which about 870 (72%) were called active. About 3% were inconclusive and are not listed.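 Rule for the calls: active = every test run fits a falling curve whose half-maximal concentration is at most twice the top valid dose; inconclusive = runs disagree, or flat 30 to 70% inhibition, or poor fit; inactive = every run inactive: flat, rising or weaker potency.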 So high a share suggests a set chosen from earlier hits. These entries were drawn from the full list. Measured potencies and affinities stand elsewhere.
assay: ZM109 Env clade C HIV-1 fusion inhibitors, dose response, HeLa effector, CEM target cells, luciferase, cherry-pick (AID 652058); conditions: HeLa Env/CEM cell fusion, 16-24 h; series mostly up to 35 µM; activity change, negative = inhibition: at the top concentration;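 note: 0% = neutral control wells and -100% = maraviroc 300 nM wells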

Activity change, negative = inhibition, inactive:
C[C@H]1NC(=O)[C@@]2(C)[C@H](c3ccccc3)[C@H]3COc4ccccc4[C@@H]3N2C1=O 148%
COc1cc2c(cc1OC)C(=O)N1[C@H]3c4cc(Cl)ccc4OC[C@@H]3[C@H](c3ccccc3)[C@]1(C)C(=O)N2 -15.7%
COc1ccc(OCC(=O)Nc2cc(-c3nn(C)c(=O)c4ccccc34)ccc2OC)cc1 32.8%
COc1ccc(-c2nn(C)c(=O)c3ccccc23)cc1NC(=O)COc1ccccc1 33.2% [at 16 µM]
Cc1ccc(-c2ccc3c(c2)O[C@@H](CN(C)C(=O)C2CCCCC2)[C@H](C)CN([C@H](C)CO)S3(=O)=O)cc1 -97.7%
Cc1ccc(-c2ccc3c(c2)O[C@H](CN(C)Cc2ccncc2)[C@@H](C)CN([C@@H](C)CO)S3(=O)=O)cc1 30.1% [at 16 µM]
C[C@H](CO)N1C[C@H](C)[C@H](CN(C)Cc2ccccc2F)Oc2cc(C3=CCCC3)ccc2S1(=O)=O -114%
Cc1ccc(-c2ccc3c(c2)O[C@@H](CN(C)Cc2ccncc2)[C@H](C)CN([C@H](C)CO)S3(=O)=O)cc1 -87.2%
O=C(c1cccc(S(=O)(=O)N2CCN(c3ccccc3)CC2)c1)N1CCCC(C(F)(F)F)C1 (stereo not drawn) -4.76%
Cc1ccccc1S(=O)(=O)NC(=O)C1(C)CCN1C(=O)CCc1ccc(Cl)cc1Cl (stereo not drawn) 33.3%
COC(=O)[C@@]1(Cc2ccc(F)cc2)[C@H]2c3cc(C(=O)N(C)C)n(CCO)c3C[C@H]2CN1C(=O)c1ccccc1 101%
N#Cc1ccc(CSc2nnc(COc3ccccc3)n2-c2ccccc2)cc1 -17.7%
CC(NC(=O)c1ccccc1NC(=O)CN1CCc2ccccc2C1)c1ccccc1 (stereo not drawn) -37%
Cc1ccc(-n2nnnc2SCn2nnc3ccccc3c2=O)c(C)c1 40.8%
Cc1cccc(N2CCN(C(=O)CCCSc3nc4ccccc4[nH]3)CC2)c1C -31.6%
O=C(NCc1cccnc1)c1c[nH]c2cc3c(cc2c1=O)OCCO3 107%
N#C[C@H]1[C@@H](c2ccccc2/C=C/c2ccccc2)[C@@H](CO)N1S(=O)(=O)c1cccc(F)c1 21.6%
Cc1ccc(CSCCNC(=O)c2ccc(Cl)c(S(=O)(=O)N3CCOCC3)c2)cc1 -30.2%
Cc1nc2sc(C(c3ccco3)N3CCC(Cc4ccccc4)CC3)c(O)n2n1 (stereo not drawn) 66.1%
C[C@H]1CN([C@@H](C)CO)C(=O)Cc2cc(N(C)C)ccc2O[C@H]1CN(C)CC1CC1 35%
COCCCNC(=O)c1sc2ncnc(N3CCc4ccccc4C3)c2c1C 67.1%
CC(C)(C)OC(=O)N1CCc2onc(-c3ccc(Br)cc3)c2C1=O 40.4%
COc1ccc(Nc2ncc(C(=O)N3CCN(c4ccc(F)cc4)CC3)c3ccccc23)cc1 -34.6%

Source: PubChem BioAssay AID652058 (Broad Institute, 2013)
